This passage reports Potency, max activation and outcome results from PubChem BioAssay (Tox21).

Assay [1] is described as follows: Caspase-3/7 induction in CHO-K1 cells by small molecules, qHTS assay (AID 1346980). Note: nearly all actives have a fitted effect of over 15% in size. Note: potency is the fitted concentration of half-maximal effect. In outline: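 Wild-type cells were seeded at 1,500 per well and settled 5 hr at 37 C, 5% CO2, then exposed to DMSO-dissolved compounds for 17 hr. Caspase-Glo 3/7 reagent was added, and luminescence was read after 30min at room temperature.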
(qHTS replaces the single test concentration by a dilution series.)

Assay [2] deals with Nuclear receptor subfamily 1 group I member 2 (Homo sapiens) (UniProt O75469). Briefly: Human pregnane X receptor (PXR) small molecule agonists, qHTS assay (AID 1346982). Note: nearly all actives have a fitted effect of over 35% in size. Note: potency is the fitted concentration of half-maximal effect. In outline:
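Luminescence (ONE-Glo, 30 min RT) after 24 hr compound exposure of PXR-Luc HepG2 cells; cells rested 5 hr post-plating in 5% charcoal-stripped FBS medium.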

In assay [3] the target is Nuclear receptor subfamily 1 group I member 2 (Rattus norvegicus) (UniProt Q9R1A7). Briefly: Rat pregnane X receptor (rPXR) activation by small molecules, qHTS assay (AID 1346983). Note: nearly all actives have a fitted effect of over 20% in size. Particulars: rPXR luciferase reporter cells, One-Glo luminescence, 24 h; stronger effect = higher value. In outline:
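Cell-based rPXR luciferase reporter assay, 2,000 cells per well, rested 5hr at 37 C before compound addition in DMSO, then 24 hr at 37 C. One-Glo reagent was added and luminescence read after 30 min at room temperature.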

Assay [4] concerns the target Nuclear receptor subfamily 1 group I member 2 (Homo sapiens) (UniProt O75469). Briefly: CYP3A4 induction through human pregnane X receptor (PXR) by small molecules, qHTS assay (AID 1346984). Note: nearly all actives have a fitted effect of over 40% in size. Put shortly:
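DPX-2 reporter cells; 24h cpd, 37C; Luciferin-IPA 3uM final x3h; One-Glo 30 min RT; lumi read.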

For assay [5] the target is unchanged. Briefly: Human pregnane X receptor (PXR) activation by small molecules, qHTS assay (AID 1346985). Note: nearly all actives have a fitted effect of over 40% in size. In outline:
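DPX-2 cells (HepG2 co-transfected with a PXR response element and a CYP3A4-promoter luciferase construct) were seeded at 2,000 per well, rested 5 hr at 37C, then exposed to DMSO-dissolved compounds for 24 hr. Activation was read as luciferase luminescence.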

Assay [6] concerns the target Acetylcholinesterase (Homo sapiens) (UniProt P22303). Briefly: Acetylcholinesterase (AChE) small molecule antagonists: enzyme-based qHTS assay (AID 1347397; calls by dose curve; note: nearly all actives have a fitted effect of over 55% in size; note: potency is the fitted concentration of half-maximal effect). Particulars: Potency: AChE enzyme activity inhibition. In outline:
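Recombinant human AChE, dispensed at 50 mU/mL, was preincubated with Tox21 10K compounds or DMSO vehicle for 30 min at room temperature. DTNB plus acetylthiocholine was then added, and thiocholine was measured colorimetrically after a further 10 min.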

Assay [7] has the same target. Put plainly: Acetylcholinesterase (AChE) small molecule antagonists: fluorescence cell-based qHTS assay (AID 1347398; calls by dose curve; note: nearly all actives have a fitted effect of over 50% in size; note: potency is the fitted concentration of half-maximal effect). Particulars: Potency: AChE activity. In outline:
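Human SH-SY5Y cells were plated overnight at 37 C, exposed to compound for 30 min at 37 C, 5% CO2, then given acetylthiocholine plus Thiolite Green for 40 min at room temperature; thiocholine fluorescence (Ex/Em 490/520 nm) reports endogenous AChE activity.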

Assay [8] shares this target. Briefly: Acetylcholinesterase (AChE) small molecule antagonists: enzyme-based qHTS assay with human liver microsomes (AID 1347399; calls by dose curve; note: nearly all actives have a fitted effect of over 60% in size). Particulars: Potency: qHTS inhibition. In outline: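 Recombinant human AChE (50 mU/mL in the enzyme mix) and human liver microsomes (0.25 mg/mL final) were preincubated with compound and NADPH (0.25 mg/mL final) for 30 min at 37 C. Acetylthiocholine/DTNB was then added; thiocholine was read colorimetrically after 10 min at room temperature.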

Assay [9] concerns the target Cytochrome P450 2D6 (Homo sapiens) (UniProt P10635). Put plainly: Cytochrome P450 Family 2 Subfamily D Member 6 (CYP2D6) small molecule antagonists: luciferase reporter qHTS assay (AID 1671196). Note: nearly all actives have a fitted effect of over 50% in size. Note: potency is the fitted concentration of half-maximal effect. Put shortly: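 Inhibition of CYP2D6 was gauged by loss of luminescence, since light produced tracks the luciferin generated from a proluciferin substrate. A 10 min room-temperature preincubation preceded 1 h NADPH-supported turnover.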
(In general: In a reporter assay the amount or activity of a reporter protein is the signal.)

Assay [10] concerns the target Cytochrome P450 2C9 (Homo sapiens) (UniProt P11712). Briefly: Cytochrome P450 Family 2 Subfamily C Member 9 (CYP2C9) small molecule antagonists: luciferase reporter qHTS assay (AID 1671198). Note: nearly all actives have a fitted effect of over 50% in size. Note: potency is the fitted concentration of half-maximal effect. In outline:
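CYP2C9 activity was measured with a P450-Glo proluciferin substrate. Enzyme–substrate mix was held with compound for 10 min at room temperature, then NADPH regeneration solution was added for 1 h at 37C. Luciferin product was read as luminescence.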

Assay [11] addresses Cytochrome P450 1A2 (Homo sapiens) (UniProt P05177). Put plainly: Cytochrome P450 Family 1 Subfamily A Member 2 (CYP1A2) small molecule antagonists: luciferase reporter qHTS assay (AID 1671199). Note: nearly all actives have a fitted effect of over 50% in size. Note: potency is the fitted concentration of half-maximal effect. Put shortly: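 Signal from luciferin formed by CYP1A2 from a proluciferin substrate is read as luminescence, expressed in relative luminescence units. Compounds sit with enzyme 10 min, NADPH-driven reaction runs 1 h, all at room temperature.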

Assay [12] deals with Voltage-gated inwardly rectifying potassium channel KCNH2 (Homo sapiens) (UniProt Q12809). Briefly: Human Ether-a-go-go-Related Gene (hERG) channel small molecule antagonists: fluorescence cell-based qHTS assay (AID 1671200). Note: nearly all actives have a fitted effect of over 50% in size. Note: potency is the fitted concentration of half-maximal effect. In outline: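 U2OS cells expressing the channel were plated at 1000 cells/well, incubated overnight at 37 C, then loaded with FluxOR II thallium-sensitive dye for 1 h at room temperature in the dark, with a further 10 min at room temperature before stimulation.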
(In general: The hERG channel carries a current that helps repolarise heart muscle cells.)

In assay [13] the target is Cytochrome P450 3A4 (Homo sapiens) (UniProt P08684). Briefly: Cytochrome P450 Family 3 Subfamily A Member 4 (CYP3A4) small molecule antagonists: luciferase reporter qHTS assay (AID 1671201). Note: nearly all actives have a fitted effect of over 50% in size. Note: potency is the fitted concentration of half-maximal effect. In outline: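 P450-Glo CYP3A4 system with proluciferin substrate; compounds preincubated 10 min RT with enzyme-substrate mix, then NADPH regeneration added for 1 h RT. Detection reagent 20 min, luminescence read as relative luminescence units.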

A short description of assay [14]: Caspase-3/7 induction in HepG2 cells by small molecules, qHTS cell viability counter screen (AID 1346981). Note: nearly all actives have a fitted effect of over 30% in size. Note: potency is the fitted concentration of half-maximal effect. Put shortly: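 Counter screen for cytotoxicity: HepG2 exposed 16 hr to compounds, then CellTiter-Fluor viability signal (fluorescence, 1 hr reagent incubation).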
Assay [15] addresses Cytochrome P450 2C19 (Homo sapiens) (UniProt P33261). Briefly: Cytochrome P450 Family 2 Subfamily C Member 19 (CYP2C19) small molecule antagonists: luciferase reporter qHTS assay (AID 1671197). Note: nearly all actives have a fitted effect of over 65% in size. Note: potency is the fitted concentration of half-maximal effect. Put shortly:
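P450-Glo CYP2C19 screening system; proluciferin substrate; DMSO compound stocks; 10 min RT preincubation; NADPH regeneration, 1 h at 37C; luciferin detection reagent, 20 min RT; luminescence as RLU.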

SMILES strings stand for the structures. “And” between values parts separate entries of the source, which are not always exact repeats. Equal entries are not always repeated. Inconclusive results are not listed. Some structures have more than one record in an assay (separate samples or runs), and their calls can disagree. The source made the active and inactive calls. Unless noted, calls come from the whole dose curve; as a rule, active = well fitted curve in the direction sought with a large enough effect in the repeat runs; inconclusive = weak or mixed curves; inactive = no such curve, though single readings can be large; an effect the other way counts as inactive or inconclusive.
% is set by controls: 0 for no effect and ±100 for the full control effect.

Sequence of Cytochrome P450 3A4 (Homo sapiens) (P08684 whole entry, looked up): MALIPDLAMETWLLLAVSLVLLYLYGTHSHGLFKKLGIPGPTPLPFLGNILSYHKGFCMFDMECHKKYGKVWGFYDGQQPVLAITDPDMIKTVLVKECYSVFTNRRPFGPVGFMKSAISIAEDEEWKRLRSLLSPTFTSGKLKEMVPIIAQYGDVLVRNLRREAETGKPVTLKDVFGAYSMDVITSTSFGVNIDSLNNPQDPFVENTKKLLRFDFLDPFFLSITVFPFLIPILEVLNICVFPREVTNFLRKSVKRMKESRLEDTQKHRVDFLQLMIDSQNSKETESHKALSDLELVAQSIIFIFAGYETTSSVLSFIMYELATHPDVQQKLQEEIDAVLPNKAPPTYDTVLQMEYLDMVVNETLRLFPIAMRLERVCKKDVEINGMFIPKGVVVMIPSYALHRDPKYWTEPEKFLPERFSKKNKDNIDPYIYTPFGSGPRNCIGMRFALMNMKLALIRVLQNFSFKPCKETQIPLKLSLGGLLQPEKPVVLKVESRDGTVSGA
Sequence of Voltage-gated inwardly rectifying potassium channel KCNH2 (Homo sapiens) (Q12809 whole entry, looked up): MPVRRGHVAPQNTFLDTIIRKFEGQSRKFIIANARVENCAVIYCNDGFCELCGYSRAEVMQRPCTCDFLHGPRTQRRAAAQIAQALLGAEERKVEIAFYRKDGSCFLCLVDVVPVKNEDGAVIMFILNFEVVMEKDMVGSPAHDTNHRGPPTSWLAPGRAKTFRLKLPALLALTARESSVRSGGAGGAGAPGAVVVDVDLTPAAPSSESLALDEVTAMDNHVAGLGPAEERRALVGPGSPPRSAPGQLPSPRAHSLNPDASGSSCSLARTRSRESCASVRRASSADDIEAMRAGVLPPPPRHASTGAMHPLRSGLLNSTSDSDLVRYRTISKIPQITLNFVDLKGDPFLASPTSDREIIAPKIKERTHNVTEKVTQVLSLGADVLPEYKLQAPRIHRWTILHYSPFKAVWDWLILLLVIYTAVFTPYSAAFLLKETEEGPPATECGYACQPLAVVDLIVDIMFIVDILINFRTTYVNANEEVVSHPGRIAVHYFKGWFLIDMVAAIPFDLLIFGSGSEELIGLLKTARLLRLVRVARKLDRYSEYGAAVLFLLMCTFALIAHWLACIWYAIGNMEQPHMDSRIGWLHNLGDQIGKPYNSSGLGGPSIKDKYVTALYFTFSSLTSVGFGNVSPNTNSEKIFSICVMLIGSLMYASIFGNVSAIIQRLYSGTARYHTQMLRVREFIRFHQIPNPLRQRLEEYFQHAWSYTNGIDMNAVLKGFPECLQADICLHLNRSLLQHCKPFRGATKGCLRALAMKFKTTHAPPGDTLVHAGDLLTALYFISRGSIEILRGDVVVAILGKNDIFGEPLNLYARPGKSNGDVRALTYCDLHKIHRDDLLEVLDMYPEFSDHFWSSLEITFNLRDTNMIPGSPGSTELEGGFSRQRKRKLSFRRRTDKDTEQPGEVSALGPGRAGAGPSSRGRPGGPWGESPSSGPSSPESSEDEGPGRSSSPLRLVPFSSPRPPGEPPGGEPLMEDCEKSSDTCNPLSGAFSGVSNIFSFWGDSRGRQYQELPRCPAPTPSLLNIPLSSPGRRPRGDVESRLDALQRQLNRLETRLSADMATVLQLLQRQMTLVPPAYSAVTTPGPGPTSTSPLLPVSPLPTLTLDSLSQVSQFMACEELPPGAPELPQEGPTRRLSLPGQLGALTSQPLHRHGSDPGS
Sequence of Cytochrome P450 2D6 (Homo sapiens) (P10635 whole entry, looked up): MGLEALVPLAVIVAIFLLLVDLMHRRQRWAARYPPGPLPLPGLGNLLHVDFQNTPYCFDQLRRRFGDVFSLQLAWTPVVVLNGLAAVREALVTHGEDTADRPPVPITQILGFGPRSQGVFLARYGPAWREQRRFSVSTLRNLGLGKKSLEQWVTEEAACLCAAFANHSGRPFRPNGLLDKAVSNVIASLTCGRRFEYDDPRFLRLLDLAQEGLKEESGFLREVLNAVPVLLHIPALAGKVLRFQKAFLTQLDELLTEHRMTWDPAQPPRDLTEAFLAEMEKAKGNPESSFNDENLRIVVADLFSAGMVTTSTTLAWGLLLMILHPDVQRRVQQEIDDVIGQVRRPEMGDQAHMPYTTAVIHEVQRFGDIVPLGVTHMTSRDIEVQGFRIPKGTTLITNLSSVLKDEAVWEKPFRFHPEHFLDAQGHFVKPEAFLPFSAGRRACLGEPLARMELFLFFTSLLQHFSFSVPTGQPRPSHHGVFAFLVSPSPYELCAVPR
Sequence of Nuclear receptor subfamily 1 group I member 2 (Homo sapiens) (O75469 whole entry, looked up): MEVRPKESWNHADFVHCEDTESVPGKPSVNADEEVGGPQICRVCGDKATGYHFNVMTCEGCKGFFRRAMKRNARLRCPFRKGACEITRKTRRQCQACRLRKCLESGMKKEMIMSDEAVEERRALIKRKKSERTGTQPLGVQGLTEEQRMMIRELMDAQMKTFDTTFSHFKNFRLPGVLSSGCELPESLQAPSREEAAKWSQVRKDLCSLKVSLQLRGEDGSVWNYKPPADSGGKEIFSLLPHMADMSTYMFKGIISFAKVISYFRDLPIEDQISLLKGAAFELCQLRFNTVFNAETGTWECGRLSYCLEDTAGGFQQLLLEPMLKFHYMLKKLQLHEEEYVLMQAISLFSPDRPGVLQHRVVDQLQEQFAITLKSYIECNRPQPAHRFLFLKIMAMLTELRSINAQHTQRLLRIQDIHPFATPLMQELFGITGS
Sequence of Cytochrome P450 2C9 (Homo sapiens) (P11712 whole entry, looked up): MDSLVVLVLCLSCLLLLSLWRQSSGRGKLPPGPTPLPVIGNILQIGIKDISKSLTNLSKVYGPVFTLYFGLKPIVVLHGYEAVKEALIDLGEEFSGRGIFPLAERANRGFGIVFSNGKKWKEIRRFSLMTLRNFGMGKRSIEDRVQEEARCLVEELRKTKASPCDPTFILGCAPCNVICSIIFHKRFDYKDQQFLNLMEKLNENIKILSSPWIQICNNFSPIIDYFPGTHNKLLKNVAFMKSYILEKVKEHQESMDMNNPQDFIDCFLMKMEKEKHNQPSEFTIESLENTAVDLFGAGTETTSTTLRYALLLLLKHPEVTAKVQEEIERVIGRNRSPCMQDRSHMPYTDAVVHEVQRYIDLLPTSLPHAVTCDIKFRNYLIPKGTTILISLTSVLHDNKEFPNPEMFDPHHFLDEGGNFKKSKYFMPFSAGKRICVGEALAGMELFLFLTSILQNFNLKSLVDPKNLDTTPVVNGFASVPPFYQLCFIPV
Sequence of Cytochrome P450 2C19 (Homo sapiens) (P33261 whole entry, looked up): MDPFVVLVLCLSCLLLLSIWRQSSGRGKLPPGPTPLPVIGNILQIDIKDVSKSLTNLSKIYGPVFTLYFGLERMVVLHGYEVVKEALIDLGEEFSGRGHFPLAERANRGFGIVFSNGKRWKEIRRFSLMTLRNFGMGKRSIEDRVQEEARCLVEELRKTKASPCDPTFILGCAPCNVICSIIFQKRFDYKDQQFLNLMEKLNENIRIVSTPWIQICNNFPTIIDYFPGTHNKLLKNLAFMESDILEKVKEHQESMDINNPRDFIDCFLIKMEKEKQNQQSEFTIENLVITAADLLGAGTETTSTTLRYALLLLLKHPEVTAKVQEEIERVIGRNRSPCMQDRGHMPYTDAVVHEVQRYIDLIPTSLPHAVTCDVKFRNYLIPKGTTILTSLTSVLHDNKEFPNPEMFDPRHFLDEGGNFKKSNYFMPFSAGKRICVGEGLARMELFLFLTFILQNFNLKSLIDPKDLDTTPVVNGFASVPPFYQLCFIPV
Sequence of Cytochrome P450 1A2 (Homo sapiens) (P05177 whole entry, looked up): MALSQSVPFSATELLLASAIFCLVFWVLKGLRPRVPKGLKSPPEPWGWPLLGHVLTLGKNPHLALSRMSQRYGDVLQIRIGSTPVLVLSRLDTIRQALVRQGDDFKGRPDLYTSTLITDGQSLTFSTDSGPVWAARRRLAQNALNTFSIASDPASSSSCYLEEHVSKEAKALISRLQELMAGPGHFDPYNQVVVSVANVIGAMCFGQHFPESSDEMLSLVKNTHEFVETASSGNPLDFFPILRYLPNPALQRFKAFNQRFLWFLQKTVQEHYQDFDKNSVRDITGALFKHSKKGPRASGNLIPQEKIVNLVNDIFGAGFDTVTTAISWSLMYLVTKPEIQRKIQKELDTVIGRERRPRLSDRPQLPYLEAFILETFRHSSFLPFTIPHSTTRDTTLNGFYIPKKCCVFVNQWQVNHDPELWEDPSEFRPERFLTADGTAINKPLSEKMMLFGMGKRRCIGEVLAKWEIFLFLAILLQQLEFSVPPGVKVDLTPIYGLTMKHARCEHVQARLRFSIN
Sequence of Acetylcholinesterase (Homo sapiens) (P22303 whole entry, looked up): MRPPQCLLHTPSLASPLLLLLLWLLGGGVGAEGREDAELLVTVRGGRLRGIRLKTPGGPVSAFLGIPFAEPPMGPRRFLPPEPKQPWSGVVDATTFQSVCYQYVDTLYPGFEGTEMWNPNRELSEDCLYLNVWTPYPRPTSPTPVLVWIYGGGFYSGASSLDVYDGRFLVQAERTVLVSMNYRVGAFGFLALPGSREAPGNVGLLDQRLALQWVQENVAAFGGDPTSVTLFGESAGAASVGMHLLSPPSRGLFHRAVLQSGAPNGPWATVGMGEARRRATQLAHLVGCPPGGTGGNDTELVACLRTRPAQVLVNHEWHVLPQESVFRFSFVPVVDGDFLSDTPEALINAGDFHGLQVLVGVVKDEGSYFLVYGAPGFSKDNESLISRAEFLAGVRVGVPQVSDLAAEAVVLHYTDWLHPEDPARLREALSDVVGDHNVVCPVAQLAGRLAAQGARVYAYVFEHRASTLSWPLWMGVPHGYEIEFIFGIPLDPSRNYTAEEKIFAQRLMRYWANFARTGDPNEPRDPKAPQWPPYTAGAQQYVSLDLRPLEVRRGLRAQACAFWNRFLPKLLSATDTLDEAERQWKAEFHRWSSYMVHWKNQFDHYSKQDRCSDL

Consider `C1CCC(NC2CCCCC2)CC1`, for which the Potency result in assay [1], in [2], in [5], in assay [6], in assay [7] and in [8] was “inactive” each time. Moreover, the Potency result in assay [10], in assay [11], in assay [12] and in [13] was “inactive” in each case. For the same molecule, the max activation in assay [3] is -0.555% (inactive). Also, the molecule was called inactive in [4]. Moreover, in assay [9], the Potency is 1.47 µM (active) and 252 nM (active) and 246 nM (active).

Turning to `CCCC[n+]1ccc(C)cc1`, the Potency entry in assay [1], in assay [15], in [12] and in [13] was “inactive” each time. Also, the Potency result in [14] is “inactive and 19.4 µM (active)”; in assay [2], “inactive and 5.45 µM (active)”; in assay [9], “inactive and 449 nM (active)”; in [10] it was “inactive and 22.3 µM (active)”; in assay [11], 36.1 µM (active) and 35.4 µM (active) and inactive.

Consider `O=c1[nH]c(=O)n(Cl)c(=O)n1Cl`, for which the Potency entry in assay [1], in assay [14], in assay [2], in [5], in assay [6] and in assay [7] was “inactive” each time. The Potency result in assay [8], in assay [9], in assay [10], in [11], in assay [12] and in assay [13] was “inactive” each time. Besides, the max activation in assay [3] was 0.0078% (inactive). Besides, the call in assay [4] was inactive. In addition, the Potency in assay [15] is 56.4 µM (active) and inactive.

Take `O=P1(N(CCCl)CCCl)NCCCO1` (configuration not stated): the Potency result in [1], in assay [2], in [6], in [7], in assay [8] and in [9] was “inactive” throughout. Besides, the Potency result in assay [10], in assay [11] and in assay [12] was “inactive” each time. In addition, the Potency in [15] is 71.8 µM (active) and inactive.

For the molecule `CCCCCCCCCCCCOS(=O)(=O)O`, the Potency entry in [1], in assay [2], in [5], in assay [6], in [7] and in assay [8] was “inactive” in each case. In addition, the Potency result in assay [9], in assay [11], in assay [12] and in [13] was “inactive” each time. Moreover, the outcome in [4] was inactive. The Potency in assay [15] was 78.5 µM (active) and inactive; in assay [10] it was 78.5 µM (active) and 71 µM (active) and inactive.

In the case of `CCCCCCCCCCCCCC[P+](CCCCCC)(CCCCCC)CCCCCC`, the Potency result in [1] is “inactive and 13.8 µM (active)”; in assay [14] it was 13.7 µM (active) and 19.5 µM (active) and inactive; in [2] it was 2.74 µM (active) and 3.89 µM (active) and 3.43 µM (active); in assay [6], 20.1 µM (active) and 25.4 µM (active) and inactive; in assay [7], 35.7 µM (active) and 71.6 µM (active) and inactive; in assay [9], 201 nM (active) and 101 nM (active) and 224 nM (active). The Potency in assay [15] was 25.3 µM (active) and 35.9 µM (active) and 79.6 µM (active); in [10], 25.3 µM (active) and 35.9 µM (active) and 5.63 µM (active); in [11] it was 35.7 µM (active) and 63.8 µM (active); in [12], 552 nM (active) and 349 nM (active) and 691 nM (active); in assay [13] it was 7.13 µM (active) and 7.16 µM (active) and 3.99 µM (active). Further, in [8], the Potency result was “inactive”.
